The subject of one test is T1, PKAC-beta.
T1 construct: gene PRKACB
As to conditions: concentration: 1 μM, replicates: in singlicate; n = 1.
As to `Clc1cc(Nc2ncnc3cc[nH]c23)ccc1OCc1ccccn1`, the “%Inh” value is recorded as 0%. With `COc1cc2ncnc(Nc3ccc(OCc4ccccc4Br)c(Cl)c3)c2cc1OC.Cl` [GI261590], the “%Inh” value is listed as 0%.

On to `CCCc1ccc(S(=O)(=O)NC2CCN(c3ccnc(Nc4ccc(OC)cc4)n3)C2)cc1` (centres unmarked) [GSK1379737], for which the “%Inh” value was 0%. For `C[C@H]1CC[C@@H](C(=O)Nc2ccccc2)CN1c1cc(-c2ccc3c(N)n[nH]c3c2)nc(N)n1` [GSK2283293], the “%Inh” value was found to be 0%. `Fc1ccc(Nc2nccc(-c3c(-c4ccc(Cl)cc4)nn4ncccc34)n2)cc1F` [GW829058]: the “%Inh” value is reported as 24%.

With `COc1ccc(-c2oc3ncnc(N)c3c2-c2ccc(OC)cc2)cc1` [SB-589132], the “%Inh” value came out at 0%.

As to `Nc1nc(-c2ccc3c(N)n[nH]c3c2)cc(N2CCC[C@@H](C(=O)Nc3ccccc3)C2)n1.O=C(O)C(F)(F)F.O=C(O)C(F)(F)F` [GSK2288359], the “%Inh” value is recorded as 22%. `CS(=O)(=O)CCNCc1ccc(-c2ccc3ncnc(Nc4ccc(OCc5ccccc5)c(Cl)c4)c3c2)o1.Cl` [GW574783]: the “%Inh” value is 16%.

Take `CNc1nccc(-c2c(-c3ccc(F)cc3)ncn2C2CCN(C)CC2)n1` [SB-222903]: the “%Inh” value is reported as 17%. Turning to `Cl.O=S(=O)(c1cccc(F)c1)c1ccc(Nc2ncnc3cc(Br)sc23)cc1Cl` [GSK306886], the “%Inh” value came to 0%. On to `Cl.c1ccc(Cn2ccc3cc(Nc4ncnc5ccccc45)ccc32)cc1` [GW275568], for which the “%Inh” value was 0%. Still for that read-out and setting: next, `FC(F)(F)c1ccc(-c2cc(-c3c[nH]nc3-c3ccccn3)ccn2)cc1` [GW599550]: 6%; `CC(C)(C)c1ccc(-n2cnc3c(N)ncnc32)cc1` [SKF-97263]: 2%. The same measure, in the same setting: next, `Nc1nccc2scc(-c3ccc4c(c3)CCN4C(=O)Cc3cc(F)ccc3F)c12` [GSK2587663]: 12%; `NC(=O)c1sc(-n2cnc3ccccc32)cc1OCc1ccccc1F` [GSK1024306]: 2%; `O=C(NCCCN1CCCC1=O)c1cnc(NCc2cc(Cl)ccc2Cl)nc1NC1CCNCC1`: 0%. Take `CN1CCC(n2cnc(-c3ccc(F)cc3)c2-c2ccnc(NC3CCNCC3)n2)CC1` [SB-229482]: the “%Inh” value is listed as 13%. `O=C(Nc1n[nH]c2nc(-c3ccco3)c(Br)cc12)c1ccc(CN2CCCC2)cc1.O=C(O)[C@H](O)[C@@H](O)C(=O)O` [SB-742352]: the “%Inh” value turned out to be 0%.

For the compound `FC(F)(F)c1ccc(-c2nn3ncccc3c2-c2ccnc(Nc3cccc(C(F)(F)F)c3)n2)cc1` [GW828205], the “%Inh” value worked out at 24%.

In the case of `COc1ccc(NC(=O)Nc2ccc(C)c(-c3ccc(C(=O)Nc4ccncc4)cc3)c2)cc1` [GSK1398475], the “%Inh” value was 0%.

As for `Cl.Fc1ccccc1COc1ccc(Nc2ncnc3ccc(-c4nnc(C(F)(F)F)o4)cc23)cc1Cl` [GW424170], the “%Inh” value is reported as 0%. `CCC(CC)(CC)n1cnc2c(N)ncnc21` [SKF-97620]: the “%Inh” value is given as 14%.

Turning to `Cn1ccc2ncnc(Oc3ccc(NC(=O)Nc4cccnc4)c(Cl)c3)c21`, the “%Inh” value was 0%. On to `Cl.c1ccc(Cn2ncc3cc(Nc4ncnc5ccccc45)ccc32)cc1` [GW273749], for which the “%Inh” value is 0%. For `Cc1ccc(O)cc1Nc1cc(C(F)(F)F)nc2ccc(-c3ccncc3)cc12` [GW630823], the “%Inh” value is 0%. The same measure, in the same setting: next, `Cn1ccc2ncnc(Nc3ccc(Oc4cccc(Cl)c4)c(Cl)c3)c21`: 0%; `Clc1ccc(-c2cc(-c3c[nH]nc3-c3ccccn3)ccn2)cc1` [GW681251]: 0%; `COC(=O)c1cccc(NC(=O)NCCNc2ccnc(Nc3ccc(F)cc3)n2)c1` [GSK1379883]: 0%.

As for `C[C@@H]1CCN(C(=O)CO)C[C@@H]1N(C)c1ncnc2[nH]ccc12`, the “%Inh” value is listed as 93.7%. In the case of `COc1ccc(NC(=O)c2ccc(-c3cc(-c4nnc(C)o4)ccc3C)cc2)cc1` [GW595885], the “%Inh” value was found to be 13%. Take `CC(C)N1CCC(n2cnc(-c3ccc(F)cc3)c2-c2ccnc(N)n2)CC1` [SB-223132]: the “%Inh” value came out at 22%. Still for that read-out and setting: next, `Oc1ccc2ncnc(Nc3ccc(OCc4ccccc4)cc3)c2c1` [GI262866]: 0%; `CC(=O)Nc1n[nH]c2ncc(-c3ccccc3)cc12` [SB-548492]: 14%. In the case of `CCc1nc(-c2cccc(C)c2)c(-c2ccnc(NC(=O)c3ccccc3)c2)s1`, the “%Inh” value stood at 0%.

On to `OCCOCCn1ccc2ncnc(Nc3ccc(Oc4cccc(Cl)c4)c(Cl)c3)c21`, for which the “%Inh” value turned out to be 0%.

The test system of another test is PKMYT1. As to conditions: concentration: 1 μM, replicates: in singlicate; n = 1.
As for `Clc1cc(Nc2ncnc3cc[nH]c23)ccc1OCc1ccccn1`, the “%Inh” value was 0%.

With `COc1cc2ncnc(Nc3ccc(OCc4ccccc4Br)c(Cl)c3)c2cc1OC.Cl` [GI261590], the “%Inh” value was found to be 3%. With `CCCc1ccc(S(=O)(=O)NC2CCN(c3ccnc(Nc4ccc(OC)cc4)n3)C2)cc1` (centres unmarked) [GSK1379737], the “%Inh” value is 0%. Still for that read-out and setting: next, `C[C@H]1CC[C@@H](C(=O)Nc2ccccc2)CN1c1cc(-c2ccc3c(N)n[nH]c3c2)nc(N)n1` [GSK2283293]: 0%; `Fc1ccc(Nc2nccc(-c3c(-c4ccc(Cl)cc4)nn4ncccc34)n2)cc1F` [GW829058]: 4%; `COc1ccc(-c2oc3ncnc(N)c3c2-c2ccc(OC)cc2)cc1` [SB-589132]: 0%.

With `Nc1nc(-c2ccc3c(N)n[nH]c3c2)cc(N2CCC[C@@H](C(=O)Nc3ccccc3)C2)n1.O=C(O)C(F)(F)F.O=C(O)C(F)(F)F` [GSK2288359], the “%Inh” value is 0%. Consider `CS(=O)(=O)CCNCc1ccc(-c2ccc3ncnc(Nc4ccc(OCc5ccccc5)c(Cl)c4)c3c2)o1.Cl` [GW574783], for which the “%Inh” value came to 0%. On the same count and under the same terms, next, `CNc1nccc(-c2c(-c3ccc(F)cc3)ncn2C2CCN(C)CC2)n1` [SB-222903]: 0%; `COc1ccc(-c2nc3n(c2-c2ccncc2)CCC3)cc1` [SKF-104493]: 0%. Regarding `Cl.O=S(=O)(c1cccc(F)c1)c1ccc(Nc2ncnc3cc(Br)sc23)cc1Cl` [GSK306886], the “%Inh” value turned out to be 26%.

On to `Cl.c1ccc(Cn2ccc3cc(Nc4ncnc5ccccc45)ccc32)cc1` [GW275568], for which the “%Inh” value stood at 0%. Take `FC(F)(F)c1ccc(-c2cc(-c3c[nH]nc3-c3ccccn3)ccn2)cc1` [GW599550]: the “%Inh” value stood at 0%. Take `CC(C)(C)c1ccc(-n2cnc3c(N)ncnc32)cc1` [SKF-97263]: the “%Inh” value is 3%. Regarding `Nc1nccc2scc(-c3ccc4c(c3)CCN4C(=O)Cc3cc(F)ccc3F)c12` [GSK2587663], the “%Inh” value is recorded as 1%.

Turning to `NC(=O)c1sc(-n2cnc3ccccc32)cc1OCc1ccccc1F` [GSK1024306], the “%Inh” value amounted to 0%. For the compound `O=C(NCCCN1CCCC1=O)c1cnc(NCc2cc(Cl)ccc2Cl)nc1NC1CCNCC1`, the “%Inh” value was 0%. On to `CN1CCC(n2cnc(-c3ccc(F)cc3)c2-c2ccnc(NC3CCNCC3)n2)CC1` [SB-229482], for which the “%Inh” value was 0%. `O=C(Nc1n[nH]c2nc(-c3ccco3)c(Br)cc12)c1ccc(CN2CCCC2)cc1.O=C(O)[C@H](O)[C@@H](O)C(=O)O` [SB-742352]: the “%Inh” value turned out to be 0%. Consider `FC(F)(F)c1ccc(-c2nn3ncccc3c2-c2ccnc(Nc3cccc(C(F)(F)F)c3)n2)cc1` [GW828205], for which the “%Inh” value stood at 15%. Consider `COc1ccc(NC(=O)Nc2ccc(C)c(-c3ccc(C(=O)Nc4ccncc4)cc3)c2)cc1` [GSK1398475], for which the “%Inh” value is reported as 0%. With `Cl.Fc1ccccc1COc1ccc(Nc2ncnc3ccc(-c4nnc(C(F)(F)F)o4)cc23)cc1Cl` [GW424170], the “%Inh” value was determined as 0%.

On to `CCC(CC)(CC)n1cnc2c(N)ncnc21` [SKF-97620], for which the “%Inh” value was 2%. Take `Cn1ccc2ncnc(Oc3ccc(NC(=O)Nc4cccnc4)c(Cl)c3)c21`: the “%Inh” value came out at 0%.

For `Cl.c1ccc(Cn2ncc3cc(Nc4ncnc5ccccc45)ccc32)cc1` [GW273749], the “%Inh” value stood at 0%. The same measure, in the same setting: next, `Cc1ccc(O)cc1Nc1cc(C(F)(F)F)nc2ccc(-c3ccncc3)cc12` [GW630823]: 9%; `Cn1ccc2ncnc(Nc3ccc(Oc4cccc(Cl)c4)c(Cl)c3)c21`: 0%; `Clc1ccc(-c2cc(-c3c[nH]nc3-c3ccccn3)ccn2)cc1` [GW681251]: 7%. Take `COC(=O)c1cccc(NC(=O)NCCNc2ccnc(Nc3ccc(F)cc3)n2)c1` [GSK1379883]: the “%Inh” value was 10%.

`C[C@@H]1CCN(C(=O)CO)C[C@@H]1N(C)c1ncnc2[nH]ccc12`: the “%Inh” value was determined as 100%. With `COc1ccc(NC(=O)c2ccc(-c3cc(-c4nnc(C)o4)ccc3C)cc2)cc1` [GW595885], the “%Inh” value stood at 0%. The same measure, in the same setting: next, `CC(C)N1CCC(n2cnc(-c3ccc(F)cc3)c2-c2ccnc(N)n2)CC1` [SB-223132]: 0%; `Oc1ccc2ncnc(Nc3ccc(OCc4ccccc4)cc3)c2c1` [GI262866]: 5%.

Regarding `CC(=O)Nc1n[nH]c2ncc(-c3ccccc3)cc12` [SB-548492], the “%Inh” value is listed as 0%. With `CCc1nc(-c2cccc(C)c2)c(-c2ccnc(NC(=O)c3ccccc3)c2)s1`, the “%Inh” value turned out to be 0%. Still for that read-out and setting: next, `OCCOCCn1ccc2ncnc(Nc3ccc(Oc4cccc(Cl)c4)c(Cl)c3)c21`: 0%.

These data come from publication PMC5540273 (PLoS ONE, 2017).
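Also: KINOMEscan kinase panel screen.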
